The source made the active and inactive calls. Rule for the calls: active = hit-call score of the fitted dose curve at least 0.9, where 1 is the maximum; inactive = score below 0.9.

Read-out in one experiment: Monokine induced gamma interferon (MIG), CXCL9 (gene 4283)
Kind of experiment: BSK_SAg_MIG: BioMAP Diversity Plus: SAg Assay for Monokine induced gamma interferon (MIG) Biomarker Activity (AID 2283092). The note with it: primary human HUVEC with PBMC; actives raise or lower the signal. The procedure, abridged:
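HUVEC plus human PBMC co-culture, chemicals dosed and MIG (CXCL9) quantified by ELISA at 24 h. Bidirectional curve fitting against DMSO as negative control and baseline, so both gain and loss of signal count as activity.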
For `CCCCOC(=O)CCCCC(=O)OCCCC`, the outcome was inactive.

By AC50 is commonly meant the concentration giving half of the maximal activity seen. With `Cc1ccc(-c2cc(C(F)(F)F)nn2-c2ccc(S(N)(=O)=O)cc2)cc1`, the AC50 is 34.6 µM (active).

Consider `O=NO`, for which the outcome was inactive.

Turning to `COc1ccc(C(=O)Nc2nc3ccccc3c(NCc3ccccc3)c2C#N)cc1`, the outcome was inactive.

In the case of `O=C1c2c(O)cccc2Cc2cccc(O)c21`, the outcome was inactive.

Turning to `COc1ccc(OC(F)(F)F)cc1CN[C@H]1CCCN[C@H]1c1ccccc1`, the result was inactive.

`Nc1nc(Cl)nc2c1ncn2[C@H]1C[C@H](O)[C@@H](CO)O1`: the outcome was inactive.

For the molecule `CO[C@@H]1COCC[C@@H]1N[C@@H]1CC[C@@](C(=O)N2CCc3ncc(C(F)(F)F)cc3C2)(C(C)C)C1`, the result was inactive.

Turning to `CC(COCC(C)OC(=O)c1ccccc1)OC(=O)c1ccccc1` (centres undefined), the outcome was inactive.

For `CCCCCCC(CCCCCCCCCCC(=O)OCC(COC(C)=O)OC(C)=O)OC(C)=O` (centres undefined), the result was inactive.

With `O=C1O[C@H]([C@H](O)CO)C(O)=C1O`, the outcome was inactive.

`CCCCCCC(C=O)=Cc1ccccc1`: the half-maximal activity concentration (AC50) was 31.5 µM (active).

`O=C(O)CN(CC(=O)O)CC(=O)O`: the result was inactive.

In the case of `CCc1nc(N)nc(N)c1-c1ccc(Cl)cc1`, the outcome was inactive.

For the molecule `Cc1cc(Cc2ccc(N)c(C)c2)ccc1N`, the result was inactive.

For `O=C(Oc1ccccc1)c1cccc(C(=O)Oc2ccccc2)c1`, the result was inactive.

Consider `O=C1CCCCC1`, for which the result was inactive.

`COC(=O)[C@H]1[C@H]2C[C@@H]3c4[nH]c5cc(OC)ccc5c4CCN3C[C@H]2C[C@@H](OC(=O)c2cc(OC)c(OC)c(OC)c2)[C@@H]1OC`: the AC50 is 24.5 µM (active).

For `c1ccc2occc2c1`, the result was inactive.

Read-out in a further experiment: not listed separately
Kind of experiment: BSK_SAg_PBMCCytotoxicity: PBMC Cytotoxicity Assessment in the BioMAP Diversity Plus: SAg Assay (AID 2283093).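 For AC50: PBMC superantigen activated with SEB plus TSST-1 one hour after compound addition.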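 Note: PBMC viability measured as Alamar Blue reduction fluorescence at 546/580 nm; fitted both ways against DMSO so a hit may be loss or gain of signal.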 The note with it: primary human HUVEC with PBMC. The procedure, abridged:
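Alamar Blue reduction (6 h, ex/em 546/580 nm) read after 90 h culture of PBMC pre-dosed 1 h then stimulated with SEB plus TSST-1, 20 ng/mL each. Gain or loss of signal fitted relative to DMSO.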
Regarding `CCCCOC(=O)CCCCC(=O)OCCCC`, the result was inactive.

As to `Oc1ccccc1O`, the outcome was inactive.

As to `CC(C)NCC(O)c1ccc(O)c(O)c1` (centres undefined), the AC50 is 13.5 µM (active).

With `CC1=C(C)S(=O)(=O)CCS1(=O)=O`, the outcome was inactive.

For `O=C(O)c1[nH]n(-c2ccc(S(=O)(=O)O)cc2)c(=O)c1N=Nc1ccc(S(=O)(=O)O)cc1`, the result was inactive.

Turning to `O=NO`, the result was inactive.

As to `C/C=C/c1ccc(OC)cc1`, the result was inactive.

Regarding `COc1ccc(C(=O)Nc2nc3ccccc3c(NCc3ccccc3)c2C#N)cc1`, the result was inactive.

In the case of `O=C1c2c(O)cccc2Cc2cccc(O)c21`, the result was inactive.

`CC(=O)O`: the result was inactive.

For `Cc1ccc(C(C)(C)C)c(O)c1`, the result was inactive.

On to `CCCCCCCCCCCCCCCCO`, for which the outcome was inactive.

On to `COc1ccc(OC(F)(F)F)cc1CN[C@H]1CCCN[C@H]1c1ccccc1`, for which the half-maximal activity concentration (AC50) was 26.6 µM (active).

As to `Nc1nc(Cl)nc2c1ncn2[C@H]1C[C@H](O)[C@@H](CO)O1`, the AC50 was 0.642 µM (active).

For the molecule `CO[C@@H]1COCC[C@@H]1N[C@@H]1CC[C@@](C(=O)N2CCc3ncc(C(F)(F)F)cc3C2)(C(C)C)C1`, the outcome was inactive.

Regarding `CC(COCC(C)OC(=O)c1ccccc1)OC(=O)c1ccccc1` (centres undefined), the result was inactive.

On to `CCCCCCC(CCCCCCCCCCC(=O)OCC(COC(C)=O)OC(C)=O)OC(C)=O` (centres undefined), for which the result was inactive.

Turning to `O=C1O[C@H]([C@H](O)CO)C(O)=C1O`, the result was inactive.

Consider `CCCCCCC(C=O)=Cc1ccccc1`, for which the AC50 was 31 µM (active).

Regarding `O=C(O)CN(CC(=O)O)CC(=O)O`, the result was inactive.

On to `CCc1nc(N)nc(N)c1-c1ccc(Cl)cc1`, for which the result was inactive.

Turning to `Cc1cc(Cc2ccc(N)c(C)c2)ccc1N`, the result was inactive.

Take `CCOCCOCCO`: the outcome was inactive.

On to `O=C(O)c1cccnc1`, for which the result was inactive.

For `O=C(Oc1ccccc1)c1cccc(C(=O)Oc2ccccc2)c1`, the outcome was inactive.

With `O=C1CCCCC1`, the result was inactive.

With `COC(=O)CCCC(=O)OC`, the result was inactive.

As for `COC(=O)[C@H]1[C@H]2C[C@@H]3c4[nH]c5cc(OC)ccc5c4CCN3C[C@H]2C[C@@H](OC(=O)c2cc(OC)c(OC)c(OC)c2)[C@@H]1OC`, the AC50 was 23.9 µM (active).

As for `c1ccc2occc2c1`, the outcome was inactive.

Read-out in a further experiment: Interleukin-8 (IL8), CXCL8 (gene 3576)
Kind of experiment: BSK_SAg_IL8: BioMAP Diversity Plus: SAg Assay for Interleukin-8 (IL8) Biomarker Activity (AID 2283094). The note with it: primary human HUVEC with PBMC; actives raise or lower the signal. The procedure, abridged: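 ELISA readout of IL-8 from a superantigen-activated endothelial/PBMC primary human co-culture, taken 24 h post-dosing and fitted in both directions against DMSO; parallel SRB total-protein staining flags overt cytotoxicity.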
Take `Oc1ccccc1O`: the outcome was inactive.

On to `CC(C)NCC(O)c1ccc(O)c(O)c1` (centres undefined), for which the result was inactive.

`CC1=C(C)S(=O)(=O)CCS1(=O)=O`: the outcome was inactive.

Consider `Cc1ccc(-c2cc(C(F)(F)F)nn2-c2ccc(S(N)(=O)=O)cc2)cc1`, for which the AC50 is 23.9 µM (active).

Take `O=C(O)c1[nH]n(-c2ccc(S(=O)(=O)O)cc2)c(=O)c1N=Nc1ccc(S(=O)(=O)O)cc1`: the result was inactive.

Consider `C/C=C/c1ccc(OC)cc1`, for which the result was inactive.

Consider `CC(=O)O`, for which the result was inactive.

With `Cc1ccc(C(C)(C)C)c(O)c1`, the outcome was inactive.

Regarding `CCCCCCCCCCCCCCCCO`, the result was inactive.

For `CCOCCOCCO`, the result was inactive.

For `O=C(O)c1cccnc1`, the outcome was inactive.

As for `COC(=O)CCCC(=O)OC`, the outcome was inactive.

Read-out in the next experiment: not listed separately
Kind of experiment: BSK_SAg_Proliferation: Cell Proliferation Assessment in the BioMAP Diversity Plus: SAg Assay (AID 2283095).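 Note: relative cell number as total protein by SRB absorbance in sub-confluent culture.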 The note with it: primary human HUVEC with PBMC. The procedure, abridged: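 Relative cell number in the endothelial cell/PBMC co-culture was quantified at 96 h by SRB staining (0.1% SRB, 10% TCA fixation, read at 560 nm). Curves were fitted in both directions relative to DMSO baseline.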
For the molecule `CCCCOC(=O)CCCCC(=O)OCCCC`, the result was inactive.

Turning to `Oc1ccccc1O`, the AC50 was 24.5 µM (active).

For the molecule `CC(C)NCC(O)c1ccc(O)c(O)c1` (centres undefined), the AC50 was 24.5 µM (active).

On to `CC1=C(C)S(=O)(=O)CCS1(=O)=O`, for which the result was inactive.

With `Cc1ccc(-c2cc(C(F)(F)F)nn2-c2ccc(S(N)(=O)=O)cc2)cc1`, the AC50 was 23 µM (active).

Take `O=C(O)c1[nH]n(-c2ccc(S(=O)(=O)O)cc2)c(=O)c1N=Nc1ccc(S(=O)(=O)O)cc1`: the result was inactive.

Turning to `O=NO`, the result was inactive.

Take `C/C=C/c1ccc(OC)cc1`: the outcome was inactive.

As for `COc1ccc(C(=O)Nc2nc3ccccc3c(NCc3ccccc3)c2C#N)cc1`, the AC50 is 6.22 µM (active).

Consider `O=C1c2c(O)cccc2Cc2cccc(O)c21`, for which the outcome was inactive.

For `CC(=O)O`, the outcome was inactive.

Regarding `Cc1ccc(C(C)(C)C)c(O)c1`, the outcome was inactive.

`CCCCCCCCCCCCCCCCO`: the result was inactive.

`COc1ccc(OC(F)(F)F)cc1CN[C@H]1CCCN[C@H]1c1ccccc1`: the half-maximal activity concentration (AC50) is 32.6 µM (active).

Regarding `Nc1nc(Cl)nc2c1ncn2[C@H]1C[C@H](O)[C@@H](CO)O1`, the AC50 was 0.147 µM (active).

With `CO[C@@H]1COCC[C@@H]1N[C@@H]1CC[C@@](C(=O)N2CCc3ncc(C(F)(F)F)cc3C2)(C(C)C)C1`, the outcome was inactive.

Turning to `CC(COCC(C)OC(=O)c1ccccc1)OC(=O)c1ccccc1` (centres undefined), the result was inactive.

With `CCCCCCC(CCCCCCCCCCC(=O)OCC(COC(C)=O)OC(C)=O)OC(C)=O` (centres undefined), the result was inactive.

For the molecule `O=C1O[C@H]([C@H](O)CO)C(O)=C1O`, the AC50 is 12 µM (active).

In the case of `CCCCCCC(C=O)=Cc1ccccc1`, the AC50 was 34.9 µM (active).

As for `O=C(O)CN(CC(=O)O)CC(=O)O`, the AC50 was 29.1 µM (active).

In the case of `CCc1nc(N)nc(N)c1-c1ccc(Cl)cc1`, the result was inactive.

Turning to `Cc1cc(Cc2ccc(N)c(C)c2)ccc1N`, the result was inactive.

On to `CCOCCOCCO`, for which the result was inactive.

As for `O=C(O)c1cccnc1`, the result was inactive.

Consider `O=C(Oc1ccccc1)c1cccc(C(=O)Oc2ccccc2)c1`, for which the AC50 is 24.2 µM (active).

`O=C1CCCCC1`: the outcome was inactive.

With `COC(=O)CCCC(=O)OC`, the result was inactive.

As for `c1ccc2occc2c1`, the outcome was inactive.

The values are drawn from PubChem BioAssay (EPA / NIEHS).
